ChEMBL document CHEMBL3988442, “University of Dundee, Small-Polar-MMV Screening Library” (2021)
Out of some 48,000 compounds screened, about 13,000 (27%) showed an effect of 50% or more. The list shows a part of the results.

test system: Wolbachia pipientis; test: Anti-Wolbachia Cell-Based Screen; format: functional; set-up: scale not given: in the data most compounds retested in dose-response had high values; settings: 5 µM

| SMILES | Percent Effect [%] |
| --- | --- |
| COCCCNC(=O)CN(C)C(=O)c1cc(C)ccc1O | -8.655 |
| Cc1c(C(=O)NCCC(=O)N2CCOCC2)oc2c(C)cccc12 | -0.1879 |
| CCS(=O)(=O)N1CCc2cc(C(=O)NC)c(NCC(C)C)nc2CC1 | -9.983 |
| CC(C)NC(=O)N1C[C@@H](F)[C@@H](OCc2nc3ccccc3o2)C1 | -6.815 |
| Cc1nccn1CCCn1cncc1-c1ccc2c(c1)CCC(C)N2C.Cl (configuration not stated) | 102.7 |
| c1cnn(CCNCc2csc(-c3ccsc3)n2)c1 | 8.023 |
| CCC(C)N(C)CCNC(=O)NCc1cccc(-n2cncn2)c1 (configuration not stated) | 23.44 |
| Cc1cc(C2CCC2)nc(N(C)Cc2cnccn2)n1 | -5.292 |
| Cc1cc(C)n(CC(=O)N2CCC(c3nc(C)no3)CC2)n1 | -3.198 |
| Cc1ccc(CN(C)Cc2cc(C3CC3)[nH]n2)c(O)n1 | 7.171 |
| CCOCCNC(=O)Nc1ccc(OCc2noc(C3CC3)n2)cc1 | -0.9885 |
| CCOCC(=O)NCCc1nc(C)cc(C(F)(F)F)n1 | 110.5 |
| Cn1cc(C[C@H]2[C@@H](O)CCN2C(=O)C2CC=CC2)cn1 | -1.047 |
| COc1ccc(S(=O)(=O)NC2(CC(N)=O)CCC2)cc1 | 1.65 |
| COc1ccc2c(c1)CN(Cc1nc3c(cnn3C)c(=O)[nH]1)CC2 | -2.019 |
| CCc1nc(CN2CCN(c3ncnc4cc(F)ccc34)CC2)no1 | -16.98 |
| CCc1ccc(C2COCCN2C(=O)Nc2ccc(C(N)=O)c(Cl)c2)o1 (configuration not stated) | -0.9462 |
| CN(C)c1nc(CNC(=O)Nc2cccc([S+](C)[O-])c2)cs1 (configuration not stated) | 95.39 |
| Cc1cccc(C(C(=O)NC(C)(C)CN2CCOCC2)N(C)C)c1 (configuration not stated) | 112.8 |

| SMILES | Percent Effect [%] |
| --- | --- |
| CNc1cc(C)nc(N2CCC3(CC2)[C@H](O)C[C@@H]3O)n1 | -5.411 |
| COc1ccc2cc(C3CN(C(=O)C4CCOCC4)CCO3)ccc2c1 (configuration not stated) | -17.44 |
| CCS(=O)(=O)N1CCCC2(CCCN2C(=O)c2cscn2)C1 (configuration not stated) | -8.968 |
| O=C(NCc1ccccc1CN1CCCC1=O)Nc1nccs1 | -2.659 |
| O=S(=O)(CC1CCCN1S(=O)(=O)C1CC1)c1ccccc1 (configuration not stated) | 115.6 |
| Clc1cnccc1N1CCC(OC2CCOCC2)CC1 | -17.26 |
| O=S(=O)(CC1CCCCC1)NCc1ccc(O)nc1 | -3.814 |
| O=C(c1ccccc1)N1CCC2(CC1)CC(Oc1ccccc1)CO2 (configuration not stated) | 2.639 |
| N#Cc1cnn(CCN2CCOC(CNc3cccnn3)C2)c1 (configuration not stated) | -39.45 |
| CCOc1ccccc1OC1CCN(Cc2ccn(C)c(=O)c2)CC1 | 96.61 |
| O=C1C(Sc2nc(=O)ccn2C2CC2)CCN1c1ccccc1F (configuration not stated) | -10.52 |
| Cc1cc(CNS(=O)(=O)CCCC#N)ccc1N(C)C | 89.17 |
| Cc1cccc(COC[C@@H]2CC[C@H]3[C@H](CCN3Cc3ccco3)O2)n1.O=C(O)C(F)(F)F.O=C(O)C(F)(F)F | -8.217 |
| CC(=O)Nc1nc(CN2CCOC(Cn3cncn3)C2)cs1 (configuration not stated) | 64.84 |
| Cc1nc(CN[C@H]2CCCN(C(=O)OC(C)(C)C)C2)cs1 | 1.8 |
| O=C(c1cc(COc2ccc3c(c2)OCO3)[nH]n1)N1CCCC(O)C1 (configuration not stated) | -9.09 |
| CCOC(C)c1noc(CN2CCN(Cc3cccc(F)c3)CC2)n1 (configuration not stated) | -0.1841 |
| CN(C)CC1CSCCCN1S(=O)(=O)Cc1ccc(C(F)(F)F)cc1 (configuration not stated) | -4.653 |
| CN1CCC(C(=O)NCc2nncn2-c2ccccc2)CC1=O (configuration not stated) | -4.452 |

| SMILES | Percent Effect [%] |
| --- | --- |
| CN1[C@H]2CC[C@@H]1CN(C(=O)c1nnc3n1CCCC3)CC2 | 1.056 |
| CCC(=O)NC1CCCN(Cn2nc(C(C)(C)C)ccc2=O)C1 (configuration not stated) | -0.4021 |
| CN(C)C(=O)c1cccc(CN2CCOC(Cn3cncn3)C2)c1 (configuration not stated) | 102.1 |
| CCN1CCC(=O)N(C)Cc2cc(F)ccc21 | 110.2 |
| Cc1cc(C)c(CNC(=O)N(C)Cc2nnc3n2CCC3)c(=O)[nH]1 | 2.2 |
| Cc1cccc(C2(C(=O)NCC(C)CN3CCCC3=O)CC2)c1 (configuration not stated) | -2.528 |
| CCCc1n[nH]c(C2CN(CCn3cccn3)CCO2)n1 (configuration not stated) | -0.7272 |
| NC(CC1CCCC1)c1ccc(Oc2ccccc2)cc1 (configuration not stated) | -4.539 |
| CCCC(=O)Nc1ccc(CC(=O)N(CC)CC2CCCCO2)cc1 (configuration not stated) | -7.616 |
| COc1ccc(C)cc1CC(=O)N1CC[C@@]2(CCCO2)[C@@H](O)C1 | 110.1 |
| COCCN(C(=O)c1c[nH]c2ncccc12)C1CCCC1 | 6.84 |
| CO[C@@H]1CCC[C@@H](N(C)C(=O)c2cc(F)ccc2F)[C@H]1O | 130.1 |
| Cc1n[nH]c(-c2ccc(NC(=O)C(C)(C)N3CCN(C)CC3)cc2)n1 | -11.99 |
| COCC1c2nnn(CC3CC3)c2CCN1C(=O)c1cc(C)[nH]c1C (configuration not stated) | -16.52 |
| O=S(=O)(N1CCOCC1)N1CCC(Oc2cnccn2)CC1 | 115 |
| Cc1ccc(NC2CCN(C(=O)Cn3nc(C)cc3C)CC2)nn1 | -9.924 |
| CCOCCC(=O)NCC1COc2c(cccc2OC)C1 (configuration not stated) | -9.333 |
| COc1cccc(Nc2nc(C3CCNCC3)c3ccccn23)c1.Cl | 85.66 |
| Cc1ccn(CCC(=O)NCCc2ccco2)n1 | 109.8 |
